# miR122 inh: activators of miR-122 sensor in Huh7 cells; Huh7 psiCHECK-miR122 Renilla luciferase sensor, 48 h; activation, % at 12.5 µM; 340,000 compounds, 0.14% hits; AID 623901;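 active = mean activation of 30% or more, with every replicate also reaching 30%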;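 also: higher luciferase signal means stronger suppression of miR-122 activity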
# A number is an active result; n = inactive. Shown is part of a subset that was picked to be rich in hits.
SMILES,miR122 inh
C[C@H](CO)N1C[C@H](C)[C@@H](CN(C)C(=O)CN(C)C)Oc2ncc(C#CC3(O)CCCC3)cc2C1=O,n
CC(=O)N(C)C[C@H]1Oc2cc(C#C[C@@H](C)O)ccc2S(=O)(=O)N([C@H](C)CO)C[C@@H]1C,n
COc1cccc(-c2ccc3c(c2)O[C@@H](CN(C)C(=O)C2CCCCC2)[C@H](C)CN([C@H](C)CO)S3(=O)=O)c1,n
CCC(=O)N(C)C[C@H]1Oc2cc(C#Cc3ccccc3)ccc2S(=O)(=O)N([C@@H](C)CO)C[C@H]1C,48
CO[C@@H]1CN(C)C(=O)c2cc(NC(=O)Cc3ccccc3)ccc2OC[C@@H](C)N(C)C[C@H]1C,n
CO[C@@H]1CN(C)C(=O)c2cc(NC(=O)Nc3ccccc3)ccc2OC[C@H](C)NC[C@H]1C,n
COCC(=O)Nc1ccc2c(c1)C(=O)N(C)[C@@H]1CC[C@H](CC(=O)NCCCN(C)C)O[C@H]1CO2,45
C[C@H]1CN([C@@H](C)CO)C(=O)c2cc(-c3ccc(F)cc3)cnc2O[C@H]1CN(C)CC1CCOCC1,n
CCC(=O)N(C)C[C@H]1Oc2cc(C#Cc3cccnc3)ccc2S(=O)(=O)N([C@H](C)CO)C[C@@H]1C,n
Cc1cc(Cl)c(S(=O)(=O)Nc2ccc3c(c2)OCO3)cc1OCC(=O)NC1CCCCC1,n
CC(=O)N(C)C[C@@H]1Oc2cc(C#CC3(O)CCCC3)ccc2S(=O)(=O)N([C@H](C)CO)C[C@@H]1C,n
Cc1ccccc1-c1ccc2c(c1)O[C@H](CN(C)C(=O)Nc1ccccc1)[C@H](C)CN([C@H](C)CO)S2(=O)=O,n
Cc1cc(C)cc(Oc2ccc(NC(=O)C3CC=CCC3C(=O)O)cc2)c1 (stereo not drawn),32
CCN(CC)S(=O)(=O)c1cc(NS(=O)(=O)c2cc(Cl)ccc2Cl)ccc1C,n
C[C@@H]1CN([C@@H](C)CO)C(=O)c2cc(-c3ccccc3)cnc2O[C@@H]1CN(C)C(=O)Nc1ccc2c(c1)OCO2,n
COc1cccc(C#Cc2cnc3c(c2)C(=O)N([C@@H](C)CO)C[C@H](C)[C@@H](CN(C)C(=O)C2CCCCC2)O3)c1,n
C[C@H](CO)N1C[C@H](C)[C@@H](CN(C)C(=O)C2CCOCC2)Oc2cc(C#Cc3ccncc3)ccc2S1(=O)=O,34
C[C@H](CO)N1C[C@H](C)[C@H](CN(C)C(=O)C2CCC2)Oc2cc(-c3ccc(C(=O)N(C)C)cc3)ccc2S1(=O)=O,55
COC(=O)C[C@@H]1CC[C@@H]2[C@@H](COc3ccc(NC(=O)Nc4cccc(C#N)c4)cc3C(=O)N2C)O1,48
CN1C(=O)c2cc(NC(=O)Cc3ccccc3)ccc2OC[C@@H]2O[C@@H](CC(=O)NCc3ccc(Cl)cc3)CC[C@@H]21,n
CCCC#Cc1ccc2c(c1)O[C@@H](CN(C)C(=O)CC)[C@H](C)CN([C@@H](C)CO)S2(=O)=O,n
CCC(=O)Nc1ccc2c(c1)OC[C@@H](C)N(C(=O)c1ccccc1F)C[C@H](C)[C@H](OC)CN(C)C2=O,n
CC(C)C#Cc1ccc2c(c1)O[C@H](CN(C)C(=O)c1ccncc1)[C@H](C)CN([C@@H](C)CO)S2(=O)=O,40
CO[C@@H]1CN(C)C(=O)c2cc(NS(=O)(=O)c3ccc(F)cc3)ccc2OC[C@@H](C)N(C)C[C@H]1C,n
O=S(=O)(NCC1CCCO1)c1ccc(Oc2ccccc2)cc1 (stereo not drawn),n
SMILES,miR122 inh
Cc1cc(C)c(C)c(S(=O)(=O)NCc2ccncc2)c1C,n
Cc1ccccc1-c1ccc2c(c1)O[C@H](CN(C)C(=O)Nc1ccccc1)[C@@H](C)CN([C@H](C)CO)S2(=O)=O,n
COc1cccc(NC(=O)N(C)C[C@@H]2Oc3cc(-c4cccc(C(=O)N(C)C)c4)ccc3S(=O)(=O)N([C@@H](C)CO)C[C@@H]2C)c1,n
C[C@H](CO)N1C[C@H](C)[C@H](CN(C)C(=O)Cc2ccccc2)Oc2cc(C#Cc3ccccc3F)ccc2S1(=O)=O,n
C[C@H]1CN([C@@H](C)CO)C(=O)c2cc(C#Cc3ccc(F)cc3)cnc2O[C@H]1CN(C)CC1CCOCC1,n
COCC(=O)N(C)C[C@H]1Oc2cc(-c3ccc(C#N)cc3)ccc2S(=O)(=O)N([C@H](C)CO)C[C@H]1C,59
C[C@H](CO)N1C[C@H](C)[C@@H](CN(C)C(=O)Nc2ccc3c(c2)OCO3)Oc2cc(C#Cc3ccccc3)ccc2S1(=O)=O,n
Cc1c(C(=O)N(C)CCC#N)oc2ccc(S(=O)(=O)N3CCOCC3)cc12,n
COc1cccc(CNC(=O)C[C@@H]2CC[C@H]3[C@H](COc4ccc(NS(=O)(=O)c5ccccc5F)cc4C(=O)N3C)O2)c1,37
CNC(=O)C[C@@H]1CC[C@@H]2[C@@H](COc3ccc(NC(=O)c4ccccc4F)cc3C(=O)N2C)O1,53
COCC(=O)Nc1ccc2c(c1)C(=O)N(C)[C@@H]1CC[C@H](CC(=O)NCc3ccccc3F)O[C@H]1CO2,50
COCC(=O)Nc1ccc2c(c1)[C@@H]1C[C@H](CC(=O)NCc3ccccc3)O[C@H](CO)[C@@H]1O2,n
Cc1ccc(NC(=O)CNC(=O)c2cccs2)cc1S(=O)(=O)Nc1ccc(Cl)cc1,n
COc1ccc(C#Cc2ccc3c(c2)O[C@@H](CN(C)C)[C@H](C)CN([C@@H](C)CO)S3(=O)=O)cc1,n
CC(C)C#Cc1ccc2c(c1)O[C@@H](CN(C)C(=O)c1ccccc1)[C@H](C)CN([C@H](C)CO)S2(=O)=O,n
COCC(=O)N(C)C[C@H]1Oc2cc(Br)ccc2S(=O)(=O)N([C@@H](C)CO)C[C@@H]1C,n
C[C@H](CO)N1C[C@H](C)[C@@H](CN(C)C(=O)c2ccccn2)Oc2cc(C#CCC3CCCC3)ccc2S1(=O)=O,n
O=S(=O)(Nc1nccs1)c1ccc(NS(=O)(=O)c2cccs2)cc1,39
CC(=O)Nc1ccc(S(=O)(=O)NCCc2ccc(S(N)(=O)=O)cc2)cc1,n
CCCC#Cc1cnc2c(c1)C(=O)N([C@@H](C)CO)C[C@@H](C)[C@@H](CN(C)C(=O)Cc1ccccc1)O2,n
CCCn1c(NC(=O)c2cccc(C)c2C)nc2ccccc21,n
O=C(NC[C@H]1N[C@H](CO)[C@H]1c1ccccc1)c1ccccc1F,n
CCCC#Cc1ccc2c(c1)O[C@@H](CN(C)C(=O)NCCC)[C@@H](C)CN([C@@H](C)CO)S2(=O)=O,n
C[C@@H]1CN([C@H](C)CO)C(=O)c2cc(-c3ccncc3)cnc2O[C@H]1CN(C)C(=O)c1ccccc1F,n
CCCC#Cc1ccc2c(c1)O[C@@H](CN(C)C(=O)c1cccnc1)[C@@H](C)CN([C@@H](C)CO)S2(=O)=O,n
SMILES,miR122 inh
COCC(=O)N(C)C[C@@H]1Oc2cc(Br)ccc2S(=O)(=O)N([C@H](C)CO)C[C@H]1C,n
Cc1ccc(-c2cnc3c(c2)C(=O)N([C@@H](C)CO)C[C@@H](C)[C@@H](CN(C)Cc2ccccc2F)O3)cc1,n
COc1cccc(-c2cnc3c(c2)C(=O)N([C@H](C)CO)C[C@@H](C)[C@H](CN(C)C(=O)Nc2ccccc2F)O3)c1,n
CC(=O)N(C)C[C@@H]1[C@@H](c2ccc(-c3cccnc3)cc2)[C@H](CO)N1C(=O)C1CC1,n
C[C@H](CO)N1C[C@H](C)[C@H](CN(C)S(=O)(=O)c2cn(C)cn2)Oc2cc(C#Cc3ccc(F)cc3)ccc2S1(=O)=O,n
COc1ccccc1C#Cc1ccc2c(c1)O[C@H](CN(C)Cc1ccncc1)[C@H](C)CN([C@H](C)CO)S2(=O)=O,n
